± gives the standard deviation of the averaged measurements. Whole data set: some 25,000 sequences, median “ln(normalized median fluorescence intensity)” near 10, cut for the highest 2% near 12. The list comes from a sample in which the highest values are over-represented; it also holds similar and randomly drawn sequences.

In the test the test system is PfAP2-G AP2 domain (GST-tagged). The test can be described thus: gcPBM binding intensity (ln(normalized median fluorescence intensity)); higher = stronger DNA binding. A digest of the protocol:
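Each value is the highest Masliner-normalised natural-log median intensity across replicate spots of either orientation of a probe. The probes were primer-extended double-stranded 36-bp intergenic genomic sequences on an Agilent 4 × 180k array, alongside negative controls, exposed for 1 h to GST-tagged P. falciparum DNA-binding domains expressed in E. coli. Bound protein was picked up with Alexa488 anti-GST antibody and scanned at 488 nm.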
Regarding “TATATTTTATATTAGTGTACAAATTTCATTTTTCAT [XGTACX_site2204]”, the “gcPBM binding intensity (ln)” value came out at 11 ± 0.5.
With “TTAAGATGCATAAATACATGCAAAGTAAATAATTCT [TGCATGCA_site517]” the figure was 9.88 ± 0.014; with “TTATTATAAATGTTTTGTACGTACATCCGAAAATAA [XGTACX_site2175]”, 11.7 ± 1.2.
In the case of “TTTTTTTTTTTTATTTGTACACATTTTCATATTTTT [XGTACX_site4406]”, the “gcPBM binding intensity (ln)” value was determined as 11.3 ± 0.98.
Take “TAAAATATATTTTTCTGTACACAAAAATATATTAAA [XGTACX_site2813]”: the “gcPBM binding intensity (ln)” value came out at 11.5 ± 0.96.
“TGGTCTTTTAAACAAAAATATAAATTTTTAAATATG [CACACA_negctrl_site392]”: the “gcPBM binding intensity (ln)” value was 9.94 ± 0.23.
The value for “ATATTTATAATTTTTTGTACACATTTTTTAAAGATA [XGTACX_site1784]” was 11.4 ± 0.9; that for “TTTTAATTTTGTTGTTGTACAAATAACATGTGAGGG [XGTACX_site4401]” was 11.2 ± 0.83.
Turning to “AATAAATATATTAAAAGTACACAAATATTATTTAAT [XGTACX_site2482]”, the “gcPBM binding intensity (ln)” value was determined as 11.4 ± 0.76.
On to “ATAATTAACAAATACACACACACACGCCCACAAAAA [CACACA_site6389]”, for which the “gcPBM binding intensity (ln)” value was determined as 10.9 ± 0.54.
Consider “TTCAGTGTATACATATGTACATATATATATATATAT [XGTACX_site1621]”, for which the “gcPBM binding intensity (ln)” value turned out to be 11.3 ± 0.56.
As for “ATTTATTTTGTTGTTGTTTTTATTTGATTGTTTTAT [CACACA_negctrl_site1275]”, the “gcPBM binding intensity (ln)” value came out at 9.785 ± 0.007.
The value for “TTATATTTATATTTATGTACATATTTTGTGTGAAAA [XGTACX_site2367]” was 11.4 ± 0.97.
For “AATTAATAAGAAAGGTGTACAGAAAAAAAAAAATAT [XGTACX_site2106]”, the “gcPBM binding intensity (ln)” value is 11.5 ± 0.8.
With “ATATAAATGAATATATGTACATATATATATATATAT [XGTACX_site6361]” the figure was 11.2 ± 0.52; with “TGTATAAATAAATGCGTACACACTAATAAAAAAAAA [CACACA_site858]”, 11.6 ± 0.8.
The value for “TACATATAAAAGTACACACACACACCCATATATATA [CACACA_site941]” was 11.6 ± 1.1; that for “ACATATTTTATTTTTTGTACACATATATTATTTTTT [XGTACX_site6528]” was 11.3 ± 0.66; that for “TAATTGTACGCCAATACACACAGAATTAGAATGTAG [CACACA_site102]” was 11.8 ± 1.3.
The value for “ATATAAAACAACGGGTGTACAAAAAAATAAATAATA [XGTACX_site4094]” was 11.3 ± 0.76; that for “GAAAGAATAAAATAAACATGCAAATAAAACATAAAA [TGCATGCA_site471]” was 9.81 ± 0.2; that for “AAAAAATTAATATTGACACACATTTTTAAGAATAAT [CACACA_site239]” was 10.1 ± 0.16.
As to “GATTTTAATGGGTGTACACATTTATTTATATAAAGT [CACACA_site5317]”, the “gcPBM binding intensity (ln)” value amounted to 11.7 ± 0.93.
Turning to “ACTATTTTAAAAATATGTACATACGTTGTAATTTAA [XGTACX_site7999]”, the “gcPBM binding intensity (ln)” value is 11.4 ± 0.83.
With “GCAGGCTAAAAAATTACACACGAAAAAAATGAATTT [CACACA_site3417]” the figure was 9.86; with “ATTAAAAACGGGTGTACACATATATAAATATATATA [CACACA_site4539]”, 11.7 ± 0.89; with “AAAAAAAAAAAAAAAAGTACAAGCATTGCGTTTTAA [XGTACX_site6075]”, 11.5 ± 0.83.
For the sequence “ACATAAATAATAAAAACACACATATGTACATATATA [CACACA_site1913]”, the “gcPBM binding intensity (ln)” value was 11.3 ± 0.79.
With “TATATTGCAAAAAGTACACACATAAATAAATACATA [CACACA_site6589]” the figure was 11.6 ± 1.1; with “AATTTTGAGATGTGGTGTACACAAAATTAGTTAGAC [XGTACX_site7033]”, 11.7 ± 0.98; with “ATATACACACAAAAACGTACACATATATATATGTAT [XGTACX_site2673]”, 11.7 ± 0.86.
The value for “TTAATTAAATATTATACACACAAAAAAATAATTTTA [CACACA_site96]” was 10 ± 0.16; that for “AGATATTTTTCTTAAGTACACACTAATTAGAAACTA [CACACA_site7897]” was 11.3 ± 0.93; that for “AATAATTGTTATAGTTGTACAATACATATATTACAA [XGTACX_site30]” was 11.3 ± 0.63.
Take “ATAAATATACCAATCGGTACACATTTATACAAACAA [XGTACX_site7484]”: the “gcPBM binding intensity (ln)” value worked out at 11 ± 0.64.
The value for “TACCTACACTTTTGGAGTACAATTAAAAAAAAAAAA [XGTACX_site1403]” was 11.5 ± 1.1; that for “TTAGTTATTATAATTTGTACACAAATGGTAAAGTAT [XGTACX_site2343]” was 11.2 ± 0.71; that for “TTATATTTTTTTGAGTGTACTTTTTGTGTAAAATTC [XGTACX_site2155]” was 11.5 ± 0.84.
Regarding “TTTGTTTTATGTGGTTGTACACAAATACAATTTAAA [XGTACX_site5156]”, the “gcPBM binding intensity (ln)” value is 11.6 ± 1.1.
The value for “AAATTTAGTAAAAAATGTACGTAAAATGTAAAATAT [XGTACX_site1314]” was 11.5 ± 0.73; that for “ACGTAATAAAATAGTTGTACAACTTTTTATAATATA [XGTACX_site4393]” was 11.8 ± 1.1; that for “AAAAAAAAAAAAAAAAGTACACAAATAGATTTATAT [XGTACX_site3727]” was 11.6 ± 0.88.
The value for “TGTTCCGAAGGTTGTACACACATAGAAATATACATA [CACACA_site3874]” was 11.6 ± 0.74.
Consider “TATATATATATGTGTACACAATTTATCTGTATTTAT [CACACA_site5945]”, for which the “gcPBM binding intensity (ln)” value came out at 11.8 ± 0.93.

Source of the values: the supplement of paper PMC11417369.
